# Measured values: PubChem BioAssay AID1347084 (National Center for Advancing Translational Sciences (NCATS), 2019)
# Results filed as inconclusive are left out. Activity calls are given as the source filed them. Calls come from the whole dose curve.
# Experiment: qHTS for Inhibitors of the Functional Ribonucleoprotein Complex (vRNP) of Lymphocytic Choriomeningitis Arenaviruses (LCMV): LCMV Confirmatory Screen - GLuc reporter signal
# Settings: LCMV minigenome vRNP, Gaussia luciferase reporter; series mostly up to 53.9 µM; activity change, negative = inhibition: at the top concentration
Structure (SMILES),Potency,"activity change, negative = inhibition"
COC(=O)c1nc(Cl)c(Cl)nc1N,1.72 µM (active),
CCOC(=O)OCC/C(SC(=O)OCC)=C(\C)N(C=O)Cc1cnc(C)nc1N,,-12.6% (inactive)
C=C1CC[C@@H]2[C@](C)(CO)[C@H](O)CC[C@@]2(C)[C@@H]1/C=C/C1=CCOC1=O,21.7 µM (active),
Cc1ccccc1-n1c(Cn2nc(-c3cccc(O)c3)c3c(N)ncnc32)nc2cccc(C)c2c1=O,30.6 µM (active),
COCCOC(=O)C1=C(C)NC(C)=C(C(=O)OC/C=C/c2ccccc2)C1c1cccc([N+](=O)[O-])c1 (centres undefined),21.7 µM (active),
NC(=O)N/N=C/c1ccc([N+](=O)[O-])o1,24.3 µM (active),
FC(F)(F)c1ccc(C=Cc2nc(COc3ccc(CCCCn4ccnn4)cc3)co2)cc1,0.0153 µM (active),
CC(C)(C)C1CCC(CC2=C(O)c3ccccc3C(=O)C2=O)CC1 (centres undefined),6.11 µM (active),
C=C(C)C1Cc2c(ccc3c2OC2COc4cc(OC)c(OC)cc4C2C3=O)O1 (centres undefined),0.0153 µM (active),
CNCCCC1c2ccccc2C=Cc2ccccc21,30.6 µM (active),
Cc1cccc(-c2[nH]c(C(C)(C)C)nc2-c2ccc3c(c2)OCO3)n1,3.43 µM (active),
Cn1cc(-c2ccncc2)c(-c2ccc(OCc3ccc4ccccc4n3)cc2)n1,24.3 µM (active),
CC(=O)OCC(=O)[C@@]12N=C(C)O[C@H]1C[C@H]1[C@@H]3CCC4=CC(=O)C=C[C@]4(C)[C@@H]3[C@@H](O)C[C@@]12C,,34.7% (inactive)
CC(=O)[C@H]1CC[C@H]2[C@@H]3CCC4=CC(=O)CC[C@]4(C)[C@H]3CC[C@]12C,24.3 µM (active),
